High-throughput results deposited in PubChem BioAssay by National Center for Advancing Translational Sciences (NCATS).
In the library only some 2.8% were active in any assay of this set; here they are far more common.
D3 antag: D3 dopamine receptor (human) antagonism; D3R cells, DiscoveRx beta-arrestin luminescence, antagonist mode; stronger effect = lower value; max response, negative = inhibition, %; 360,000 tested, 2.5% active; AID 652054; P35462; in the data active means max response below about -50%; inconclusive means no clear call, values can overlap the other calls; further: on the % scale 0 is the no-effect control and ±100 the full control effect
Target sequence (P35462 whole entry, looked up): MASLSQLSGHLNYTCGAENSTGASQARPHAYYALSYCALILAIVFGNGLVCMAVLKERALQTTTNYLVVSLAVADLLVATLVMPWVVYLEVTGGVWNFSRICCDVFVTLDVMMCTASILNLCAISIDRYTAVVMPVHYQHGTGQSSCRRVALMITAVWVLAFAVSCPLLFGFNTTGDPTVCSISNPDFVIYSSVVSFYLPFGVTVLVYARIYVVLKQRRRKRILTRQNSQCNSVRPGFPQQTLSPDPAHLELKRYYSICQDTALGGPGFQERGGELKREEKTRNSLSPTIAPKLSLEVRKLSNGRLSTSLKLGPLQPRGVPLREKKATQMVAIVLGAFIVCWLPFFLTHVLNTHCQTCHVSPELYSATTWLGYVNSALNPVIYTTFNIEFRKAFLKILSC
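Cells plated overnight at 1500 cells/well, then exposed to library compounds with dopamine controls for 90 minutes at 37 degrees C. DiscoveRx reagent added for 30–60 minutes at room temperature; luminescence read, quantitative HTS format.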
DRD3 agonist: activates the human D3 dopamine receptor; P35462; D3R DiscoveRx beta-arrestin cells, luminescence, 90 min; max activation, %; 410,000 tested, 0.58% active; AID 652048; in the data active means max activation above about 30%; further: 0% is about no effect
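Agonist-mode cell screen: cells plated at 1500/well and incubated overnight at 37 °C, then exposed to library compounds for 90 min at 37 °C. Detection reagent was added for 30–60 min at room temperature, and luminescence was read.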
B2AR arrestin: agonists driving beta-arrestin recruitment to human beta2-adrenergic receptor. beta-arrestin recruitment to beta2AR, cell-based reporter. Potency, µM (series often up to 46.1 µM), inactives show at the highest dose activation, most hits filed as activators. 330,000 tested, 0.02% active. AID 492947; active means well fitted activation curve with a large enough effect; inconclusive means small, poorly fitted or top-dose-only effect;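 further: potency means the concentration at half of the fitted maximal effect; 0% = DMSO controls and full agonism = EC100 isoproterenol or metaproterenol; nearly all actives have a fitted effect of over 65% in size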
Giardia killer: kills Giardia lamblia | AID 540267 | activity change, % at 7.66 µM, hits read low | Giardia lamblia trophozoite viability | 340,000 tested, 0.15% active; in the data active means activity change below about -80%; inconclusive means between about -30% and that limit;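 further: parasites exposed to compound for two days anaerobically before the ATP read; on the % scale 0 is the no-effect control and ±100 the full control effect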
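Compounds were tested on trophozoites seeded at 100 cells/well and held 48 hrs at 37 deg C anaerobically. An ATP-based luminescent kit measured the remaining live cells.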
* hit, by the source's call; u = inconclusive; x = not tested or not shown.

SMILES	D3 antag	DRD3 agonist	B2AR arrestin	Giardia killer
COc1cccc(CNC(=O)c2cc(-c3ccc(Cl)cc3)n[nH]2)c1	x	6	x	x
CC(=O)c1cccc(Nc2nn(-c3ccc(OC(F)(F)F)cc3)nc2C(C)=O)c1	x	15	x	x
O=C1Nc2cc(C(=O)NCCCN3CCCC3)ccc2S/C1=C/c1cccc(Cl)c1	-59*	-2	x	x
COc1ccccc1-n1ncc2c(=O)[nH]c(SCC(=O)Nc3ccc(Cl)cc3)nc21	x	2	x	x
CC(=O)Nc1ccc(CN2CCN(c3cccc(C(F)(F)F)c3)CC2)cc1	-92*	-59	0%	17
CCC1CC=CC2C1C(=O)N(Cc1ccccc1)C2c1ccc2ccccc2c1 (stereo unspecified)	x	x	x	-21
CCCc1cc(N2CCCC(C(=O)Nc3c(OC)cccc3OC)C2)n2ncnc2n1 (stereo unspecified)	-5	31*	0%	9
CCCC12CN3CC(C)(CN(C1)C3c1ccc([N+](=O)[O-])o1)C2=O (stereo unspecified)	-15	-1	-1%	-87*
COc1ccc(Cl)cc1NC(=O)c1nn(-c2ccc(C)cc2)c(=O)n(C)c1=O	x	2	x	x
Cc1csc(=N)n1CC(=O)N1CCc2ccccc21	-86*	-27	1%	-13
Cc1ccc(-c2nc(-c3cc4cccc(OCc5cccc(F)c5)c4oc3=O)no2)cc1	x	2	x	x
CN(C)CCOCCOc1ccc(Cl)cc1Br	-76*	-19	0%	8
O=C(NCCCN1CCN(c2ccccc2F)CC1)C1CCCN(S(=O)(=O)c2cnc[nH]2)C1 (stereo unspecified)	-71*	6	0%	-5
Cc1cc(N2CCN(C)CC2)ccc1NC(=O)c1ccc(-c2ccc(Cl)cc2)o1	-20	-10	-1%	67
CCCc1nnc(NC(=O)c2cc(=O)c3ccccc3o2)s1	x	8	x	x
O=C1CC(Sc2ncccn2)C(=O)N1c1ccccc1 (stereo unspecified)	4	4	-1%	-9
COc1ccc(Nc2nc3ccccc3c3nnc(C)n23)cc1Cl	x	3	x	x
CCc1ccc(-c2cc(C)no2)cc1S(=O)(=O)NCCCN1CCN(c2ccccc2)CC1	-77*	0	-1%	-18
Nc1cccnc1S(=O)(=O)c1ccccc1	-11	-6	0%	15
CC(C)C[C@H]1CNC(=O)C(=O)N1CC1CCN(CC2CCC(C(C)(C)C)CC2)CC1 (stereo partly specified)	-57*	-35	x	19
COc1ccc(NC(=O)N(C)C[C@H]2Oc3ccc(NS(=O)(=O)c4cccs4)cc3C(=O)N([C@@H](C)CO)C[C@@H]2C)cc1	-12	3	-1%	2
N=C(N)c1ccc(OCCCOc2ccc(C(=N)N)cc2)cc1	x	6	x	x
C=C(C)C(=O)OCC(O)COc1ccc(C(C)(C)c2ccc(OCC(O)COC(=O)C(=C)C)cc2)cc1 (stereo unspecified)	66	71*	0%	18
COC(=O)c1ccc(NC(=O)CN2CCN(c3ccccc3)CC2)cc1	-25	33*	0%	8
COc1cccc(NC(=O)c2sc3nc(C)c(C(=O)Nc4ccc(Cl)cc4)c(-c4ccc(Br)cc4)c3c2N)c1	x	5	x	x
SMILES	D3 antag	DRD3 agonist	B2AR arrestin	Giardia killer
CC(C)Oc1ccc(CNC(=O)c2ccc3c(c2)N(C)C(=O)C2CCCCN32)cc1 (stereo unspecified)	x	-31	x	x
Cc1cccc(CNC(=O)CCCN2C(=O)COc3ccc(C)cc32)c1	x	-7	x	x
O=C1CC(c2ccccc2)=NN1c1nc(-c2ccccc2)cs1	14	47*	0%	19
O=C(Cn1cc(C(=O)C2CC2)c2ccccc21)Nc1ccc(Br)cc1	x	-9	x	x
C[C@H](CO)N1C[C@H](C)[C@@H](CN(C)S(=O)(=O)c2ccccc2)Oc2ccc(NC(=O)Nc3ccc(C(F)(F)F)cc3)cc2C1=O	6	-8	3%	0
Cc1cc(C)cc(C(=O)NC(CC(N)=O)c2ccc(N3CCC(Br)CC3)c([N+](=O)[O-])c2)c1 (stereo unspecified)	0	32*	-1%	17
CCOc1cccc(OCCCNCCCOC)c1	-59*	-5	0%	4
CCCn1cnc2c(c1=O)c1nc3ccccc3nc1n2CCc1ccccc1	-53*	19	0%	24
CCCCOc1ccccc1C(=O)Nc1nonc1-c1ccccc1	x	35*	x	x
FC(F)(F)c1cccc(NC(=S)N2CCN(c3ccccn3)CC2)c1	-106*	6	1%	-10
O=C1C=C(O)c2cccc3cccc1c23	-76*	-9	0%	0
CCOC(=O)c1c(NC(=O)COc2ccc(CC)cc2)sc2c1CCCC2	x	7	x	x
O=C(Nc1ccccc1Oc1ccccc1)[C@@H]1O[C@H](CO)[C@H](O)[C@H](O)[C@H]1O	-162*	-33	x	x
CC(C)(C)NC(=O)COC(=O)CNC(=O)C1CCCCC1	x	x	x	17
Cc1cc(C)c(C(O)c2ncc(-c3ccccc3C)[nH]2)c(C)c1 (stereo unspecified)	-56*	-9	x	x
CC/C=C/[C@@H](c1ccccc1)[C@H](C)C(O)CC(=O)SC(C)(C)C (stereo partly specified)	x	x	x	0
O=C(Nc1ccc(Cl)cn1)c1cccnc1	-51*	3	0%	-12
Cc1ccc(-c2nnc(N3CCCCC3)c3ccccc23)cc1S(=O)(=O)N1CCN(C)CC1	-83*	-18	-2%	2
CNCCCOc1ccc(C)cc1Br	-53*	-8	0%	-7
O=C(Nc1ccc(N2CCCCCC2)cc1)c1ccccc1Cl	-27	-10	0%	6
COC(=O)C1=CO[C@@H](OC2OC(CO)C(O)C(O)C2O)[C@@H]2[C@@H](C)[C@@H](O)C[C@H]12 (stereo partly specified)	-14	-15	x	-7
COc1ccc(C2CC(c3ccccc3)Oc3cc4c(cc32)OCO4)cc1 (stereo unspecified)	x	x	x	-8
O=C(O)C1CCCCC1C(=O)Nc1ccccc1F (stereo unspecified)	-51*	-8	0%	-13
COc1ccc(-c2noc(CCCCC(=O)N3CCN(c4cc(C)ccc4C)CC3)n2)cc1	100	53*	0%	-8
CCOc1ccccc1C1C(C(=O)N2CCCCC2)=C(C)Nc2nc3ccccc3n21 (stereo unspecified)	x	-7	x	x
CCN(C(=O)CN(C)S(=O)(=O)c1ccc2c(c1)n(C)c(=O)c(=O)n2C)c1cccc(C)c1	x	-7	x	x
